# Data taken from PubChem BioAssay (EPA / NIEHS).
# Several values for one entry are separate records, joined by “and”; a condition that tells them apart may be missing. Identical values can stand only once. Inconclusive results are not listed. Some compounds were tested as several samples or in several runs, with calls that do not always agree. Activity calls are given as the source filed them. The calls were made as follows, unless noted: active = hit-call score of the fitted dose curve at least 0.9, where 1 is the maximum; inactive = score below 0.9.
# How the values were obtained:
# [1] = read-out: Collagen I, COL1A1 (gene 1277); assay: BSK_MyoF_CollagenI: BioMAP Diversity Plus: MyoF Assay for Collagen I Biomarker Activity (AID 2284238); details: primary human lung fibroblasts
# How it was run: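 Lung fibroblasts (human primary) dosed, 24 h; Collagen I by ELISA; positive-direction fit vs DMSO control. Parallel SRB total-protein staining (0.1% SRB, 10% TCA fixation, 560 nm) flags overt cytotoxicity.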
# [2] = read-out: Collagen III, COL3A1 (gene 1281); assay: BSK_MyoF_CollagenIII: BioMAP Diversity Plus: MyoF Assay for Collagen III Biomarker Activity (AID 2284239); details: primary human lung fibroblasts
# How it was run: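 ELISA read-out of collagen III from human lung fibroblasts after 24 h of chemical treatment. The DMSO control served as negative control and baseline, with values fitted in the positive direction.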
# [3] = read-out: Interleukin 17F (IL17F), IL17F (gene 112744); assay: BSK_BT_xIL17F: BioMAP Diversity Plus: BT Assay for Interleukin 17F (IL17F) Biomarker Activity (AID 2284243); details: primary human B cells with PBMC
# How it was run: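 Compound was added to co-cultures of human B cells and PBMC. After 24 hours, IL-17F released into the medium was measured with LumineX xMAP technology. Responses were then fitted upward relative to DMSO.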
# [4] = read-out: Actin alpha 1 (ACTA1), ACTA1 (gene 58); assay: BSK_MyoF_ACTA1: BioMAP Diversity Plus: MyoF Assay for Actin alpha 1 (ACTA1) Biomarker Activity (AID 2284244); details: primary human lung fibroblasts
# How it was run: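 Human lung fibroblast (MyoF system) cultures dosed with test chemical; alpha-SMA measured by ELISA 24 h after dosing, normalized to DMSO control. Cytotoxicity tracked in parallel cultures by SRB total-protein staining.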
# [5] = read-out: Interleukin 2 (IL2), IL2 (gene 3558); assay: BSK_BT_xIL2: BioMAP Diversity Plus: BT Assay for Interleukin 2 (IL2) Biomarker Activity (AID 2284245); details: primary human B cells with PBMC
# How it was run: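 Human B cell plus PBMC co-culture, 24 h after chemical dosing; secreted IL-2 quantified by Luminex xMAP multiplex, fitted for signal gain against DMSO baseline.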
# [6] = read-out: Basic fibroblast growth factor (bFGF), FGF2 (gene 2247); assay: BSK_MyoF_bFGF: BioMAP Diversity Plus: MyoF Assay for Basic fibroblast growth factor (bFGF) Biomarker Activity (AID 2284246); details: primary human lung fibroblasts
# How it was run: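 Human lung fibroblast cultures were dosed and measured 24 h later in 96-well format. bFGF biomarker levels quantified by ELISA, with activity fitted in the positive direction against DMSO.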
# [7] = read-out: Collagen IV, COL4A1 (gene 1282); assay: BSK_MyoF_CollagenIV: BioMAP Diversity Plus: MyoF Assay for Collagen IV Biomarker Activity (AID 2284247); details: primary human lung fibroblasts
# How it was run: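 Primary human lung fibroblasts (MyoF system) dosed 24 h; Collagen IV measured by ELISA. Activity fitted in positive direction against DMSO; cytotoxicity tracked by SRB total-protein staining in parallel cultures.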
# [8] = read-out: Monokine induced gamma interferon (MIG), CXCL9 (gene 4283); assay: BSK_KF3CT_MIG: BioMAP Diversity Plus: KF3CT Assay for Monokine induced gamma interferon (MIG) Biomarker Activity (AID 2284248); details: primary human keratinocytes with fibroblasts
# How it was run: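 KF3CT system: keratinocyte/fibroblast co-culture, 24 h post-dose, MIG by ELISA; activity vs DMSO, positive fitting direction.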
# [9] = read-out: Vascular cell adhesion molecule 1 (VCAM1), VCAM1 (gene 7412); assay: BSK_BF4T_VCAM1: BioMAP Diversity Plus: BF4T Assay for Vascular cell adhesion molecule 1 (VCAM1) Biomarker Activity (AID 2284249); details: primary human bronchial epithelial cells with fibroblasts
# How it was run: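 Human bronchial epithelial cell and dermal fibroblast co-culture exposed 24 h. VCAM-1 measured by ELISA; parallel SRB total-protein staining for cytotoxicity. Fitted in positive direction relative to DMSO.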
# [10] = read-out: Collagen I, COL1A1 (gene 1277); assay: BSK_hDFCGF_CollagenI: BioMAP Diversity Plus: hDFCGF Assay for Collagen I Biomarker Activity (AID 2284250); details: primary human foreskin fibroblasts
# How it was run: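 Primary human foreskin fibroblasts exposed to chemical for 24 h; Collagen I levels measured by ELISA. Cytotoxicity checked by SRB total-protein staining in parallel cultures.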
# [11] = read-out: Interferon-inducible T-cell alpha chemoattractant (ITAC), CXCL11 (gene 6373); assay: BSK_hDFCGF_ITAC: BioMAP Diversity Plus: hDFCGF Assay for Interferon-inducible T-cell alpha chemoattractant (ITAC) Biomarker Activity (AID 2284251); details: primary human foreskin fibroblasts
# How it was run: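 ELISA readout of I-TAC after 24 h chemical exposure; human dermal foreskin fibroblast primary cells. Positive-direction fitting vs DMSO baseline. Parallel SRB total-protein staining (0.1% SRB after 10% TCA fixation, 560 nm) flags cytotoxicity.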
# [12] = read-out: Plasminogen activator inhibitor-1 (PAI1), SERPINE1 (gene 5054); assay: BSK_KF3CT_PAI1: BioMAP Diversity Plus: KF3CT Assay for Plasminogen activator inhibitor-1 (PAI1) Biomarker Activity (AID 2284252); details: primary human keratinocytes with fibroblasts
# How it was run: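 Human keratinocyte/foreskin fibroblast co-culture dosed for 24 h; PAI-1 measured by ELISA, fitted in positive direction against DMSO baseline. Parallel SRB total-protein staining (0.1% SRB, 560 nm) assesses overt cytotoxicity.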
# [13] = read-out: Monocyte Chemoattractant Protein-1 (MCP1), CCL2 (gene 6347); assay: BSK_IMphg_MCP1: BioMAP Diversity Plus: IMphg Assay for Monocyte Chemoattractant Protein-1 (MCP1) Biomarker Activity (AID 2284253); details: primary human endothelial cells with macrophages
# How it was run: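 Human venular endothelial cells co-cultured with macrophages; MCP-1 measured by ELISA 24 hours post-dose and fitted against DMSO. Cytotoxicity monitored by SRB total-protein staining in parallel cultures.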
# [14] = read-out: Interleukin-8 (IL8), CXCL8 (gene 3576); assay: BSK_KF3CT_IL8: BioMAP Diversity Plus: KF3CT Assay for Interleukin-8 (IL8) Biomarker Activity (AID 2284254); details: primary human keratinocytes with fibroblasts
# How it was run: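 Chemicals were added to co-cultured human keratinocytes and foreskin fibroblasts, incubated 24 h, then IL-8 was quantified by ELISA. Cytotoxicity was tracked by sulforhodamine B total-protein staining in parallel cultures.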
# [15] = read-out: Macrophage Inflammatory Protein-1 Alpha (MIP1a), CCL3 (gene 6348); assay: BSK_IMphg_MIP1a: BioMAP Diversity Plus: IMphg Assay for Macrophage Inflammatory Protein-1 Alpha (MIP1a) Biomarker Activity (AID 2284255); details: primary human endothelial cells with macrophages
# How it was run: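 Co-culture of human venular endothelial cells and macrophages exposed to compounds for 24 h; MIP-1a measured by ELISA relative to DMSO. Cytotoxicity assessed in parallel cultures by sulforhodamine B total-protein staining at 560 nm.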
# [16] = read-out: Plasminogen activator inhibitor-1 (PAI1), SERPINE1 (gene 5054); assay: BSK_MyoF_PAI1: BioMAP Diversity Plus: MyoF Assay for Plasminogen activator inhibitor-1 (PAI1) Biomarker Activity (AID 2284256); details: primary human lung fibroblasts;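 also: PAI-1 read 24 h after compound addition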
# How it was run: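 Primary human lung fibroblasts are dosed and incubated 24 h. PAI-1 is then measured by ELISA, while parallel cultures undergo SRB staining for overt cytotoxicity. Increases over DMSO define activity.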
# [17] = CCTE_Mundy_HCI_Cortical_NOG_BPCount: CCTE's Neurite Outgrowth Assay in rat cortical cells for Branch Point Count, Mundy Lab (AID 2284237);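 as to AC50: branch points counted about two days after chemical exposure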
# How it was run: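 Measured 50.33 h after dosing, this morphology endpoint uses rat primary cortical cultures labelled for betaIII-tubulin. Branch points are quantified by high-content imaging, with DMSO as negative control and baseline.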
# [18] = CCTE_Mundy_HCI_hNP1_Casp3_7: CCTE's Caspase-Glo 3/7 Assay in human neuroprogenitor cells for Apoptosis, Mundy Lab (AID 2284240)
# How it was run: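 Neuroepithelial-lineage stem cells from WA09 embryonic cells were treated with chemicals after 40–44 h of culture. Twenty-four hours later, caspase-3/7 activation was detected luminescently after a 30 min room-temperature reagent step, with DMSO as baseline.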
# [19] = CCTE_Mundy_HCI_hNP1_CellTiter: CCTE's Cell Titer-Glo 2 Assay in human neuroprogenitor cells for Viability, Mundy Lab (AID 2284241; active = hit-call score of the fitted dose curve at least 0.9, where 1 is the maximum)
# How it was run: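 Measures ATP content in human neural progenitors derived from WA09 embryonic cells. Read-out at 26.5 hours after dosing, with DMSO serving as the negative control and baseline.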
# [20] = CCTE_Mundy_HCI_Cortical_Synap_Neur_Matur_NeuronCount: CCTE's Synaptogenesis and Neurite Maturation Assay in rat cortical cells for Neuron Count, Mundy Lab (AID 2284242; active = hit-call score of the fitted dose curve at least 0.9, where 1 is the maximum)
# How it was run: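 Rat primary cortical cells, AraC added at DIV 5, dosed with media change from DIV 7 to DIV 12. Fixed, Hoechst-stained and immunolabelled for MAP2 and synaptophysin; neuron number counted by high-content imaging, loss fitted versus DMSO.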
smiles,measurement,setting,value
Cn1cnc([N+](=O)[O-])c1Sc1ncnc2nc[nH]c12,outcome,[1],inactive
same,outcome,[2],inactive
same,outcome,[3],inactive
same,AC50,[4],0.254 µM (active)
same,outcome,[4],inactive
same,AC50,[5],9.43 µM (active) and 12.6 µM (active)
same,outcome,[6],inactive
same,outcome,[7],inactive
same,outcome,[8],inactive
same,AC50,[9],12.6 µM (active)
same,outcome,[9],inactive
same,outcome,[10],inactive
same,AC50,[11],3.66 µM (active) and 12.6 µM (active)
same,outcome,[12],inactive
same,outcome,[13],inactive
same,outcome,[14],inactive
same,AC50,[15],12.2 µM (active)
same,outcome,[15],inactive
same,outcome,[16],inactive
O=C1CCC(N2C(=O)c3ccccc3C2=O)C(=O)N1 (stereo not drawn),outcome,[17],inactive
same,outcome,[18],inactive
same,outcome,[19],inactive
same,outcome,[20],inactive
NC(=O)NO,outcome,[17],inactive
same,outcome,[18],inactive
same,outcome,[19],inactive
same,outcome,[20],inactive
CC[C@H]1OC(=O)[C@H](C)[C@@H](O[C@H]2C[C@@](C)(OC)[C@@H](O)[C@H](C)O2)[C@H](C)[C@@H](O[C@@H]2O[C@H](C)C[C@H](N(C)C)[C@H]2O)[C@](C)(O)C[C@@H](C)C(=O)[C@H](C)[C@@H](O)[C@]1(C)O,outcome,[17],inactive
same,outcome,[18],inactive
same,outcome,[19],inactive
same,outcome,[20],inactive
Cn1c(=O)c2c(ncn2C)n(C)c1=O,outcome,[17],inactive
same,outcome,[18],inactive
same,outcome,[19],inactive
same,outcome,[20],inactive
O=P(OC(CCl)CCl)(OC(CCl)CCl)OC(CCl)CCl,AC50,[17],20.8 µM (active)
same,outcome,[18],inactive
same,outcome,[20],inactive
